High-throughput results as filed in PubChem.
Only some compounds are listed: those with a hit (about 0.8% of all), similar ones and a draw of the others.
FEN1 inhibitor = qHTS Assay for the Inhibitors of Human Flap endonuclease 1 (FEN1). P39748. Recombinant FEN1 flap cleavage, fluorescence, 15 min. Potency, µM (doses to about 114 µM), hits mostly inhibitors. hit rate 0.35% among 390,000. AID 588795, 2011; also: nearly all actives have a fitted effect of over 65% in size
Target sequence (P39748 whole entry, looked up): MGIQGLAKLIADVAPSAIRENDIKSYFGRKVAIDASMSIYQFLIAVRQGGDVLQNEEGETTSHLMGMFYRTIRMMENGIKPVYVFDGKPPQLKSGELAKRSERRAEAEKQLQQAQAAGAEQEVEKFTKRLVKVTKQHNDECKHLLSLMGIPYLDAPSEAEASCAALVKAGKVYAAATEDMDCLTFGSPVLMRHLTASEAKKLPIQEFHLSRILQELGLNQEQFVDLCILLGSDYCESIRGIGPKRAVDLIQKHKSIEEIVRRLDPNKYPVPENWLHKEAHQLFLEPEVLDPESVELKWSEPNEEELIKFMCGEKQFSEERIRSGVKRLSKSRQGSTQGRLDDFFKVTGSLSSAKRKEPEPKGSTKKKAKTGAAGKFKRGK
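Quantitative HTS format: each compound was titrated, incubated with 10 nM nuclease for 15 min at room temperature, then challenged with flap substrate at 50 nM final. Signal change over 15 min gave concentration–effect curves.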
PI4K2A block = qHTS for small molecular inhibitors of PI4K2A | Phosphatidylinositol 4-kinase type 2-alpha (Homo sapiens), Q9BTU6 | purified PI4K2A, ADP-Glo luminescence, 1 h; stronger effect = lower value | activity change, negative = inhibition, % at 76.9 µM | hit rate 0.13% among 420,000; in the data active = activity change below about -50%; inconclusive = mostly about -30% to -49%
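Compounds are screened against recombinant PI4K2A using PI as substrate and ATP, the latter dispensed at 300 microM. Reactions run one hour at ambient temperature before ADP-Glo detection; full inhibition defined by wells lacking enzyme.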
APE1 inh = qHTS Assay for Inhibitors of the Human Apurinic/apyrimidinic Endonuclease 1 (APE1); DNA repair nuclease/redox regulator APEX1 (Homo sapiens), P27695; recombinant APE1, TAMRA/BHQ-2 abasic DNA cleavage fluorescence; Potency, µM (titrated, usually from 65.8 µM), most hits filed as inhibitors; hit rate 0.35% among 350,000; also: nearly all actives have a fitted effect of over 55% in size
Target sequence (P27695 whole entry, looked up): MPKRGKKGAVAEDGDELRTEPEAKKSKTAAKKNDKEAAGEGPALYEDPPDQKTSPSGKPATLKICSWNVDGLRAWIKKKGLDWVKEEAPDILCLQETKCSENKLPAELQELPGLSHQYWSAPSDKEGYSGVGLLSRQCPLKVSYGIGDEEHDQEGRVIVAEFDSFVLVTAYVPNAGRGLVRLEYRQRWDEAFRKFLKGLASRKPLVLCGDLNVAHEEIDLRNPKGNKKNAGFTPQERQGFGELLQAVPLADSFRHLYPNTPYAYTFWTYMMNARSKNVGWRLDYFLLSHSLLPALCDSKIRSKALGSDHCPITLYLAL
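APE1 at 0.75 nM final was preincubated with compound 15 min at room temperature, then 50 nM double-stranded THF abasic-site substrate (5'-TAMRA/3'-BHQ-2) was added. Fluorescence (ex 525/em 598 nm) was read kinetically; third-minus-first read gave activity.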
TDP1 block = qHTS Assay for Inhibitors of Tyrosyl-DNA Phosphodiesterase (TDP1). Tyrosyl-DNA phosphodiesterase 1 (Homo sapiens), Q9NUW8. recombinant TDP1, AlphaScreen DNA substrate cleavage. Potency, µM (top dose mostly 130 µM), most hits filed as inhibitors. hit rate 0.28% among 350,000; also: nearly all actives have a fitted effect of over 40% in size
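Compounds were preincubated with Tdp1 (1 nM final) for 15 min at room temperature before substrate (15 nM final) started a 5 min reaction; beads (10 ug/ml final) were then added for 10 min before AlphaScreen detection.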
Tb PFK inh-1 = qHTS Assay to Find Inhibitors of T. brucei phosphofructokinase. T. brucei PFK, ADP-Glo luminescence. Potency, µM (doses to about 57.5 µM), hits mostly inhibitors. hit rate 0.17% among 330,000; also: nearly all actives have a fitted effect of over 60% in size
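In TEA buffer at pH 8.0 with 5 mM MgCl2, enzyme (1.25 nM) converted F6P (0.5 mM) and ATP (0.1 mM) for 45 min at room temperature. ADP product was read by luciferase luminescence.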
Tb PGK inh = qHTS Assay to Find Inhibitors of Phosphoglycerate Kinase | Potency, µM (doses to about 57.5 µM), hits mostly inhibitors | hit rate 0.043% among 380,000 | PGK/GAPDH coupled, Kinase-Glo luminescence, 60 min | AID 602233, 2012; also: nearly all actives have a fitted effect of over 60% in size
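Luminescent ATP detection (Kinase-Glo Plus) follows a 60-minute room-temperature incubation, with wells lacking PGK as controls. Buffer: 100 mM TEA (pH 7.6), 5 mM MgCl2, 0.01% Tween-20. Coupling enzyme GAPDH (100 nM final) supplies unstable 1,3-BPG in-well.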
Tb PFK KinaseGlo = Tb PFK orthogonal confirmatory assay using ATP depletion (Kinase-Glo Plus) as an alternative measure of Tb PFK activity: Hit Validation | shares compounds with Tb PFK inh-1 | Tb PFK enzyme, ATP depletion, Kinase-Glo Plus luminescence | Potency, µM (top dose mostly 57.5 µM) | hit rate 47% among 1,100 | AID 504636, 2011; calls by dose curve; also: nearly all actives have a fitted effect of over 60% in size
Tb PFK inh-2 = Inhibitors of T. brucei phosphofructokinase: Hit Validation | Potency, µM (series often up to 57.5 µM), most hits filed as inhibitors | shares compounds with Tb PFK inh-1 | purified T. brucei PFK, ADP-Glo luminescence, 45 min | hit rate 41% among 1,100; also: nearly all actives have a fitted effect of over 60% in size
Hits are given with their value; [ ] = remark or other dose. Unless noted, calls follow the shape of the dose curve; as a rule, active = well fitted curve in the direction sought with a large enough effect; inconclusive = small, poorly fitted or top-dose-only effect, or another doubt; inactive = no such curve, though single readings can be large; an effect the other way counts as inactive or inconclusive.

CCN(CC)c1ccc(NC(=O)CSc2ccsc2[N+](=O)[O-])c(C)c1 was read as FEN1 inhibitor inactive, PI4K2A block inactive, APE1 inh inactive, TDP1 block inactive, Tb PFK inh-1 inconclusive, Tb PGK inh inactive, Tb PFK KinaseGlo inconclusive and Tb PFK inh-2 inactive.
For CCCC(C)c1nnc(NC(=O)c2cc(C(=O)OC)cc([N+](=O)[O-])c2)s1 (configuration not stated) the results were FEN1 inhibitor inactive, PI4K2A block inactive, APE1 inh inactive, TDP1 block inactive, Tb PFK inh-1 24µM, Tb PGK inh inactive, Tb PFK KinaseGlo 6.7µM and Tb PFK inh-2 15µM.
For CC1(C)CC/C(=C/c2ccc(Cl)cc2)C1(O)Cn1cncn1 (configuration not stated) the results were PI4K2A block inactive.
`Cc1ccc(Cn2nc(C(=O)Nc3ccc(Br)cc3)cc2C)cc1` gave FEN1 inhibitor inactive, PI4K2A block inactive, APE1 inh inactive, Tb PFK inh-1 inactive and Tb PGK inh inactive.
For COCCNC(=O)c1c(NC(=O)c2ccc(Br)o2)n(Cc2ccccc2)c2nc3ccccc3nc12 the results were FEN1 inhibitor inactive, PI4K2A block inactive, APE1 inh inactive, TDP1 block inactive, Tb PFK inh-1 inactive and Tb PGK inh inactive.
CN(C(=O)Cc1ccc(Cl)c(Cl)c1)[C@H](CN1CCCC1)c1cccc(N=C=S)c1 was read as APE1 inh inactive and TDP1 block inactive.
`C[C@]12[C@H](O)CC3C(CC[C@@H]4C[C@@H](O)CC[C@]34C)[C@@]1(O)CC[C@@H]2C1=CC(=O)OC1` (some centres not stated) gave APE1 inh inactive and TDP1 block inactive.
`Cc1ccc(NC(=S)Nc2ccc(Cl)c(Cl)c2)c(OC(F)F)c1` gave FEN1 inhibitor inconclusive, PI4K2A block inactive, APE1 inh inactive, TDP1 block inactive, Tb PFK inh-1 5.4µM, Tb PGK inh inactive, Tb PFK KinaseGlo inconclusive and Tb PFK inh-2 inconclusive.
For O=C(Nc1cccc(C(=O)N2CCN(c3cccc(Cl)c3)CC2)c1)c1ccccc1 the results were FEN1 inhibitor inactive, PI4K2A block inactive, APE1 inh inactive, TDP1 block inactive, Tb PFK inh-1 inconclusive, Tb PFK KinaseGlo inconclusive and Tb PFK inh-2 inconclusive.
For C=C(C)C(=O)OCC1CO1 (configuration not stated) the results were APE1 inh inactive and TDP1 block inactive.
Screening NS(=O)(=O)c1ccc(NC(=S)N2CCN(c3cccc(Cl)c3)CC2)cc1 returned FEN1 inhibitor inactive, PI4K2A block inactive, APE1 inh inactive, TDP1 block inactive, Tb PFK inh-1 inconclusive, Tb PGK inh inactive, Tb PFK KinaseGlo 11µM and Tb PFK inh-2 15µM.
For Cc1nc2ccccc2n1CC(=O)c1ccc(O)c(O)c1 the results were FEN1 inhibitor inactive, PI4K2A block inactive, APE1 inh inactive, Tb PFK inh-1 30.1µM, Tb PGK inh inactive, Tb PFK KinaseGlo inconclusive and Tb PFK inh-2 inconclusive.
CC1Cc2cc(/C(O)=C3/C(=O)C(=O)N(CCCn4ccnc4)C3c3cccc([N+](=O)[O-])c3)ccc2O1 (configuration not stated) was read as FEN1 inhibitor inactive, PI4K2A block inactive, APE1 inh inactive, TDP1 block inactive, Tb PFK inh-1 11µM, Tb PGK inh inactive, Tb PFK KinaseGlo 6.7µM and Tb PFK inh-2 21µM.
Screening O=C(CCC(=O)N1CCN(c2cccc(Cl)c2)CC1)c1cccs1 returned FEN1 inhibitor inactive, PI4K2A block inactive, APE1 inh inactive, TDP1 block inactive, Tb PFK inh-1 inconclusive, Tb PGK inh inactive, Tb PFK KinaseGlo inconclusive and Tb PFK inh-2 inconclusive.
`Cc1ccc(N2C(=O)NC(=O)/C(=C\c3cc(C)n(-c4ccc(C(=O)O)cc4)c3C)C2=O)cc1` gave FEN1 inhibitor inactive, PI4K2A block inactive, APE1 inh inactive, Tb PFK inh-1 inactive and Tb PGK inh inactive.
`COc1ccc(NC(=O)CN(C)C(=O)c2cc3c(s2)CCC3)cc1` gave FEN1 inhibitor 25µM, PI4K2A block inactive, APE1 inh 1.9µM, TDP1 block 1.3µM, Tb PFK inh-1 inconclusive, Tb PGK inh inconclusive, Tb PFK KinaseGlo inconclusive and Tb PFK inh-2 inconclusive.
`Cc1cc(/C=C2\C(=O)NC(=O)N(c3cccc(F)c3)C2=O)c(C)n1-c1ccc(C(=O)O)c(Cl)c1` gave FEN1 inhibitor inactive, PI4K2A block inactive, APE1 inh inactive, Tb PFK inh-1 inactive and Tb PGK inh inconclusive.
For Cc1cc(NC(=O)COC(=O)CSCc2ccc(Cl)c(Cl)c2)no1 the results were FEN1 inhibitor inactive, PI4K2A block inactive, APE1 inh inactive, TDP1 block inactive, Tb PFK inh-1 inconclusive, Tb PGK inh inactive, Tb PFK KinaseGlo inconclusive and Tb PFK inh-2 inconclusive.
ClC(Cl)c1ccccc1 was read as APE1 inh inactive and TDP1 block inactive.
O=C(Cc1ccc(Br)cc1)Nc1cccc(S(=O)(=O)N2CCOCC2)c1 was read as FEN1 inhibitor inactive, PI4K2A block inactive, APE1 inh inactive, TDP1 block inactive, Tb PFK inh-1 inconclusive, Tb PGK inh inactive, Tb PFK KinaseGlo inconclusive and Tb PFK inh-2 inconclusive.
Screening O=C(CCC(=O)N1CCN(c2cccc(Cl)c2)CC1)N1CCN(c2ccccc2)CC1 returned FEN1 inhibitor inactive, PI4K2A block inactive, APE1 inh inactive, TDP1 block inactive, Tb PFK inh-1 inconclusive, Tb PGK inh inactive, Tb PFK KinaseGlo inconclusive and Tb PFK inh-2 inconclusive.
`CC(=O)OC[C@H](N)C(=O)c1ccccc1` gave APE1 inh inactive and TDP1 block inactive.
Screening O=C(Nc1ccc(Cl)cc1C(=O)c1ccccc1)c1ccccc1 returned FEN1 inhibitor inactive, PI4K2A block inactive, APE1 inh inactive, TDP1 block inactive, Tb PFK inh-1 inactive and Tb PGK inh inactive.
Screening CN(C(=O)Cc1ccc(Cl)c(Cl)c1)C(CN1CCCC1)c1cccc(N=C=S)c1 (configuration not stated) returned APE1 inh inactive and TDP1 block inactive.
Screening COC(=O)NC/C=C\c1nc(CC/C=C\C(=O)O[C@H]2C[C@H]3CC(=O)O[C@@H](/C=C\CC(C)C)C[C@@H]4CC[C@H](C)[C@H](C[C@@H](OC)C[C@H](C2)O3)O4)co1 returned APE1 inh inactive[12.4 µM] and TDP1 block inactive[21 µM].
